# Assay outcomes from PubChem.
# 12-LOX inh = ALOX12 (human) lipoxygenase inhibition; P18054; purified 12hLO, xylenol orange hydroperoxide absorbance; Potency, µM (series often up to 108 µM), hits mostly inhibitors; 580,000 tested, 1.1% active; AID 1671190
# Target sequence (P18054 whole entry, looked up): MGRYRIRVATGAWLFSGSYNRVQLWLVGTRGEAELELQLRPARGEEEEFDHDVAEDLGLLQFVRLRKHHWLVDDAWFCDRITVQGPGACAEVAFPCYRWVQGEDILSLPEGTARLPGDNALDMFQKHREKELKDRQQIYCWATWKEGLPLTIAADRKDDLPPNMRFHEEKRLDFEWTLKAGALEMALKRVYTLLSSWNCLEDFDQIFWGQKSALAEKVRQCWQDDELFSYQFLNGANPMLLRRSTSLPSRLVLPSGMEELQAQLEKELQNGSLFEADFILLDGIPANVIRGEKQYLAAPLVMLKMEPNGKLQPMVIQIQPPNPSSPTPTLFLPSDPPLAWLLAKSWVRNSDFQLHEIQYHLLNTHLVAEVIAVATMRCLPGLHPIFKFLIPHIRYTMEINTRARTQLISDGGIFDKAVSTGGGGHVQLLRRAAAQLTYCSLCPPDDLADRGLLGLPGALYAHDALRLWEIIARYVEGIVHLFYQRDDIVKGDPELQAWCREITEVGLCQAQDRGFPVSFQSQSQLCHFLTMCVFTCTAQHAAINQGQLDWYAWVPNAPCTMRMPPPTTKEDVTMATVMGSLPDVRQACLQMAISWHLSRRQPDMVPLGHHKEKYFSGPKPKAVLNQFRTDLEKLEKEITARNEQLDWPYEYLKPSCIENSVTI
#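 Purified human 12hLO at 150 nM in 25 mM Hepes, 0.01% Triton X-100, pH 7.0, preincubated 15 min at room temperature with compound. Reaction started with 40 uM arachidonic acid, 30 min at room temperature. Hydroperoxide measured by Fe-xylenol orange, 573/405 nm absorbance ratio.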
# DT40 TDP1 no CPT = qHTS for Inhibitors of human tyrosyl-DNA phosphodiesterase 1 (TDP1): qHTS in cells in absence of CPT; DT40 Tdp1-/- hTDP1 cells, no CPT, ATP luminescence, 48 h; Potency, µM (titrated, usually from 46.2 µM), actives largely listed as inhibitors; 420,000 tested, 15% active; AID 686978, 2013; also: nearly all actives have a fitted effect of over 55% in size
#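 A cellular qHTS used chicken DT40 cells lacking endogenous Tdp1 but carrying stably transfected human TDP1. Compounds were applied without camptothecin, and cell growth kinetics were judged by ATP-dependent luminescence after ≥48 hr.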
# ELG1 repair inh = ELG1-dependent DNA repair inhibition | 330,000 tested, 2.3% active | HEK293T ELG1-luciferase reporter, luminescence, 16 h; DNA damage induced by 5-fluorouridine | Potency, µM (series often up to 46.1 µM), hits mostly inhibitors | AID 504467; also: nearly all actives have a fitted effect of over 55% in size
#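 Reporter activity after DNA damage by 5-fluorouridine is monitored. Compound-treated cells incubate 16 hr at 37 °C, then ONE-Glo is added for 30 min before luminescence reading.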
# TDP1 cell CPT = growth inhibition of DT40 Tdp1-/-;hTDP1 cells with camptothecin (screen for TDP1 inhibitors) | chicken DT40 Tdp1-/-;hTDP1 cells + 20 nM CPT, ATP luminescence, 48 h | Potency, µM (highest dose often 46.2 µM), usual class: inhibitors | 420,000 tested, 12% active; also: nearly all actives have a fitted effect of over 55% in size
#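 Cell growth measured by CellTiter-Glo luminescence after a minimum 48 h, 37 C compound exposure with 20 nM CPT in Tdp1-knockout DT40 cells stably expressing hTDP1, seeded 400/well; qHTS titration format.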
# RORg inh = blocks mouse ROR gamma transcriptional activity. Potency, µM (highest dose often 53.6 µM), usual class: inhibitors. AID 2551. 310,000 tested, 5.4% active. P51450. Drosophila S2 Gal4-RORgamma UAS-luciferase reporter, 20 h; also: nearly all actives have a fitted effect of over 60% in size
#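 Stable Schneider cell line, Gal4 DNA-binding domain fused to ROR gamma, UAS-luciferase. Cmpd 1 hr RT → CuSO4 700 uM final → 20 hr RT → luciferase reagent 10 min → luminescence.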
# Gal4-VP16 FLuc = Gal4-VP16 reporter inhibition counter-screen | Drosophila S2 Gal4-VP16 UAS-luciferase, luminescence, 20 h | Potency, µM (highest dose often 53.6 µM), usual class: inhibitors | 310,000 tested, 3.5% active | AID 2546;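 also: Gal4-VP16 expression switched on by copper sulfate through the metallothionein promoter; nearly all actives have a fitted effect of over 50% in size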
# A number is an active result; n = inactive; u = inconclusive; x = not tested or not shown; [ ] = another dose, or the depositor's remark. The list is not random: actives were taken first. Their share in the collection is about 15%. Calls follow the shape of the dose curve; as a rule, active = well fitted curve in the direction sought with a large enough effect; inconclusive = small, poorly fitted or top-dose-only effect, or another doubt; inactive = no such curve, though single readings can be large; an effect the other way counts as inactive or inconclusive.
SMILES,12-LOX inh,DT40 TDP1 no CPT,ELG1 repair inh,TDP1 cell CPT,RORg inh,Gal4-VP16 FLuc
CC(C)[C@H](CO)N(Cc1cccc(F)c1)c1nc(Nc2cccc(Cl)c2)c2ncn(C(C)C)c2n1,n,u,n,u,n,n
O=C(COC(=O)c1cc(S(=O)(=O)N2CCCCC2)ccc1N1CCOCC1)c1ccc(Cl)cc1,n,u,u,u,x,x
Cc1ccc(NC(=O)CSc2ccc(N3CCC(C(=O)N4CCCCC4)CC3)nn2)cc1C,n,x,x,x,x,x
O=C(NC(=S)Nc1cccc2c(O)cccc12)c1ccco1,u,n,n,n,n,n
NC(=O)c1ccc(N=Cc2ccc([N+](=O)[O-])s2)cc1,n,3.3µM,u,5.2µM,u,5.6µM
COC(=O)Cc1ccc(NC(=S)N2CCCC(CO)C2)cc1 (stereo not drawn),n,n,u,n,11µM,7.9µM
c1cc2c(cc1C1=Nn3c(nnc3C3CCCCC3)SC1)OCO2,n,13µM,u,18µM,n,n
CCOc1ccc(S(=O)(=O)N2CCN=C2c2ccccc2)c(C)c1C,n,23µM,n,16µM,u,n
COC(=O)n1c(=S)oc2cc(Cl)ccc21,x,x,n,x,n,n
COc1ccccc1N(C)S(=O)(=O)c1ccc(C(=O)Nc2nc(C)cs2)cc1,n,0.65µM,13µM,1.5µM,n,n
COc1cccc2[nH]c(C(=O)N[C@@H](C)C(=O)Nc3ccc4c(c3)OCCO4)cc12,n,x,x,x,x,x
O=C(COC(=O)/C=C/c1ccccc1[N+](=O)[O-])NC1CC1,n,21µM,n,u,n,n
CC(Cc1cccnc1)NC(=O)c1cc(COc2ccc(F)cc2Cl)on1 (stereo not drawn),n,23.1µM,n,20.6µM,u,n
NC(=O)C1CCCN(C(=O)c2ccc3nc(Cc4cccc(Cl)c4)oc3c2)C1 (stereo not drawn),n,n,n,n,n,n
CC(=O)NC1(C)CCN(Cc2cccc(Nc3ccccc3)c2)C1 (stereo not drawn),n,x,x,x,x,x
COc1cc(/C=N/NC(=O)c2ccc3c(c2)OCO3)ccc1O,n,n,u,n,8.91µM,7.08µM
COc1ccc([N+](=O)[O-])c(S(=O)(=O)c2ccccc2)n1,n,1.64µM,u,0.581µM,2.51µM,5.01µM
CC(C)C(NS(=O)(=O)c1ccccc1)c1cccs1 (stereo not drawn),n,x,x,x,x,x
COc1cc(OC)c(NC(=O)c2nnn(Cc3ccc(C)cc3)c2N)cc1Cl,n,12µM,x,18µM,x,x
CCN(CC)c1cc(C)c2cc(NC(=O)c3cc(OC)cc(OC)c3)ccc2n1,n,u,x,u,x,x
COc1ccc(Cl)cc1NC(=O)CNC(c1ccccc1)c1ccccc1,n,u,n,u,u,2.5µM
Cc1nn(CCc2n[nH]c(=S)n2C)c(C)c1Br,u,n,n,n,n,n
COc1cccc(CN2CCCC(O)(CN3CCCCC3)C2=O)c1 (stereo not drawn),n,x,x,x,x,x
COc1ccc(-c2coc3cc4oc(=O)cc(-c5ccccc5)c4cc23)cc1F,n,4.61µM,n,3.66µM,n,n
COc1ccc(CCN(C)CCCC(C#N)(c2cc(OC)c(OC)c(OC)c2)C(C)C)cc1OC (stereo not drawn),u,21µM,n,u,n,n
SMILES,12-LOX inh,DT40 TDP1 no CPT,ELG1 repair inh,TDP1 cell CPT,RORg inh,Gal4-VP16 FLuc
CN(C)C(=O)c1ccc(NC(=O)c2ccc(-c3ccc(Cl)cc3)o2)cc1,u,16µM,n,23µM,x,x
O=C(CCN1C(=O)/C(=C/c2ccco2)SC1=S)Nc1ccc(O)cc1C(=O)O,u,n,n,n,n,n
CCOc1ccccc1CNC(=O)c1sc2ncccc2c1-n1cccc1,n,16µM,x,15µM,x,x
COC(=O)c1c(-c2ccccc2)[nH]c(-c2nccc3ccccc23)c1C(=O)OC,n,u,x,u,x,x
Cc1[nH]c2ccccc2c1/C=C/c1ccnc2ccccc12,x,2.8µM,x,5.6µM,x,x
N#Cc1nc(N2CCOCC2)nc(N2CCOCC2)n1,u,26µM,n,18µM,n,n
COc1ccc(/C=N/N2CCN(c3ccc(Cl)cc3)CC2)cc1,n,n,n,n,n[1.91 µM],n
COc1cn(CC(=O)Nc2ccc(C(F)(F)F)cc2)c(CN2CCOCC2)cc1=O,n,x,x,x,x,x
O=C1COc2ccc(C(=O)CSc3nnc(Cc4ccccc4)o3)cc2N1,n,n,n,n,x,x
COc1cc(/C=C2/C(=O)NN(c3ccc(Cl)c(Cl)c3)C2=O)cc([N+](=O)[O-])c1O,35µM,n,n,n,n,n
CCN(CC)CCNc1ccc(CO)c2oc3cc(Cl)ccc3c(=O)c12,u,10µM,x,23µM,x,x
COc1ccc2c(CNCc3cccs3)c(C(=O)O)n(Cc3ccccc3F)c2c1,n,n,x,u,x,x
S=C(NCCc1ccccc1)Nc1ccccc1N1CCOCC1,n,u,n,u,n,u
COc1cccc(-n2nnc(S(=O)(=O)c3ccc(C)cc3)c2N)c1,n,23.1µM,u,u,n,n
COc1cc(OC)cc(C(=O)NC2=NCCS2)c1,n,n,u,n,n,n
CCn1cc(C(=O)Nc2ccc(C(=O)N3CCCC3)cc2)c(=O)c2ccc(C)nc21,x,x,n,x,n,n
COCCOC(=O)c1c(C)n(C)c2ccc(OC(=O)c3ccccc3OC)cc12,n,16µM,n,n,n,n
Cc1ccccc1OCCCCn1c(C2CC(=O)N(c3ccccc3Cl)C2)nc2ccccc21 (stereo not drawn),u,n,x,u,x,x
Cc1ccccc1OCCOC(=O)c1c(-c2ccccc2)noc1C,n,18.4µM,u,7.31µM,u,n
Cc1cc(C)n(CCNC(=O)c2cc(COc3ccc4ncccc4c3)on2)n1,n,20.6µM,u,20.6µM,u,u
CCOC(=O)C1=C(CS(=O)(=O)c2ccc(C)cc2)NC(=O)NC1c1ccc(C(C)C)cc1 (stereo not drawn),n,12µM,x,18µM,x,x
CCCCn1c(=O)[nH]c(=O)c2c1nc(COC(=O)C1CCCCC1)n2CC,n,x,x,x,x,x
COc1ccc(S(=O)(=O)N2CCCCC2)cc1NC(=O)c1ccc(F)cc1,n,x,x,x,x,x
